Compound activity as filed in PubChem.
Shown are actives, neighbours in structure and some others; about 3.7% of the full set was active somewhere.
ELG1 DNA repair = ELG1-dependent DNA repair inhibition. HEK293T ELG1-luciferase reporter, luminescence, 16 h; DNA damage induced by 5-fluorouridine. Potency, µM (top dose mostly 46.1 µM), for the others: top-dose activity change, negative = inhibition, actives largely listed as inhibitors. hit rate 2.3% among 330,000. AID 504467; note: % is set by controls: 0 for no effect and ±100 for the full control effect; nearly all actives have a fitted effect of over 55% in size
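Quantitative HTS, concentration-response format. 2,000 cells/well co-treated with 5-fluorouridine and compound, 16 hr in 5% CO2 at 37 °C; ONE-Glo luminescence read after 30 min.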
Nrf2 block = inhibitors of Nrf2 signaling. Potency, µM (series often up to 46 µM), inactives show at the top dose activity change, negative = inhibition, most hits filed as inhibitors. AID 504444. A549 ARE-Fluc reporter, luciferase luminescence, 18-24 h. hit rate 2.1% among 360,000; note: % is set by controls: 0 for no effect and ±100 for the full control effect; nearly all actives have a fitted effect of over 60% in size
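Two sequential reads on A549 ARE_Fluc cells exposed to compound for 18-24 h: a CellTiter-Fluor fluorescence read for viability, then a luciferase luminescence read for Nrf2/ARE activity.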
A549 viability = kills or reduces viability of A549 cells in Nrf2 counter-screen; A549 ARE-Fluc cells, CellTiter-Fluor viability, 18-24 h; Potency, µM (highest dose often 46 µM), inactives show at the highest dose activity change, negative = cytotoxicity, usual class: inhibitors; hit rate 0.16% among 390,000; AID 504648; note: % is set by controls: 0 for no effect and ±100 for the full control effect
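A549 ARE-Fluc cells in 5% FBS OPTI-MEM, 5000 cells/well, rested 2 h then exposed to compounds in concentration-response for 18-24 h at 37 °C. Viability by CellTiter-Fluor fluorescence (Ex 405/Em 525) after 30 min; luciferase luminescence (BugLite, 15 min, RT) read afterwards.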
Nrf2 ARE act = activators of Nrf2 (ARE) signaling. Potency, µM (doses to about 46.1 µM), without a hit: at the top dose activation, actives largely listed as activators. AREc32 ARE-luciferase reporter (MCF7-derived line), luminescence, 24 h. hit rate 0.31% among 410,000; note: % of control where 0% means no effect; nearly all actives have a fitted effect of over 65% in size
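Luciferase luminescence (Steady-Glo, 30 min at room temperature) served as the read-out of ARE activation in AREc32 cells treated with compounds for 24 hr at 37 deg C.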
Starred values were filed as active, the others as inactive; ? = inconclusive; / = no result given. Calls come from the whole dose curve; as a rule, active = well fitted curve in the direction sought with a large enough effect; inconclusive = small, poorly fitted or top-dose-only effect, or another doubt; inactive = no such curve, though single readings can be large; an effect the other way counts as inactive or inconclusive. Potency is the fitted concentration of half-maximal effect.

SMILES	ELG1 DNA repair	Nrf2 block	A549 viability	Nrf2 ARE act
CCCOc1ccc(C(=O)NC(=S)NNC(=O)c2c(-c3ccccc3)noc2C)cc1	7.3µM*	?	-13%	0%
CCCCOCCCNC(=O)C[C@@H]1C[C@@]2(C(=O)OCC)CCC=C2N(Cc2ccc(Cl)cc2Cl)C1=O	/	/	/	-2%
CCOc1ccccc1NC(=O)C1CCN(S(=O)(=O)c2cc(Br)cc3c2N(C(C)=O)CC3)CC1	/	6%	0%	-2%
CCOc1ccc(NC(=O)C2CCN(S(=O)(=O)c3ccc4c(c3)NC(=O)C(C)S4)CC2)cc1 (stereo not drawn)	?	15µM*	-14%	2%
O=C(O)CSc1ccc2nnc(-c3cccnc3)n2n1	-14%	4%	3%	-1%
COc1ccc(/C=N/OCC(=O)NC(c2ccccc2)c2ccccc2)cc1OC	-4%	5.8µM*	0%	5%
Cc1ccc(NC(=O)c2cc(-c3ccc4c(c3)OCO4)on2)cc1	?	9%	1%	0%
Cc1cccc2sc(N(Cc3cccnc3)C(=O)CCS(=O)(=O)c3ccccc3)nc12	/	/	4%	22µM*
CS(=O)(=O)N(Cc1ccc(C(=O)N2CCc3ccccc3C2)cc1)c1ccccc1	0%	-16%	-10%	4%
CCc1ccc2[nH]c(=O)c(C3C(C#N)=C(N)Oc4c3ccc3cccnc43)cc2c1 (stereo not drawn)	12µM*	15µM*	?	0%
O=C(CCc1ccc(Oc2cc([N+](=O)[O-])cc([N+](=O)[O-])c2)cc1)N1CCCCC1	13µM*	-19%	-14%	4%
C#Cc1ccc([C@H]2C=C(C(=O)N3CCN(Cc4ccc5c(c4)OCO5)CC3)O[C@@H](OCC)[C@@H]2CCCO)cc1	18µM*	-17%	-2%	8%
CCc1nc2nc(C)cc(Nc3ccc(OC)cc3OC)n2n1	/	2%	-14%	3%
CSc1ccc(CCNC(=O)CCc2nnc3ccc(N4CCC5(CC4)OCCO5)nn23)cc1	9.2µM*	-12%	3%	0%
CC(C)=CC(O)C/C(C)=C/COc1ccc2ccc(=O)oc2c1 (stereo not drawn)	-10%	10µM*	-29%	-3%
CCOC(=O)c1ccc(NC(=S)NNC(=O)c2cc(-c3cccnc3)nc3ccccc23)cc1	15µM*	-14%	0%	0%
Cc1cc(C(=O)COC(=O)Cc2n[nH]c(=O)c3ccccc23)c(C)n1-c1ccc2c(c1)OCO2	13µM*	-24%	-5%	1%
Cn1c(=O)c2c(ncn2CCOc2cccc(Br)c2)n(C)c1=O	8.2µM*	?	-14%	0%
CCCCCCCCC(=O)N/N=C/c1cccc(Br)c1	12%	21µM*	-12%	0%
Cc1noc(C)c1CCC(=O)N1CCCC(N2CCN(c3ccc(F)cc3)CC2)C1 (stereo not drawn)	-8%	-4%	-1%	2%
OC[C@@H]1CN(Cc2ccc(Cl)cc2)C[C@H](n2cnc3c(N4CCN(c5ccccc5)CC4)ncnc32)O1	/	/	/	0%
Cc1ccc(S(=O)(=O)NCc2ccc(C(=O)N3CCN(c4ccccc4)CC3)cc2)cc1	-12%	23µM*	-5%	0%
COc1ccc(C)cc1NS(=O)(=O)c1c(C(=O)N2CCCCCC2)c(C)n(C)c1C	/	-20%	6%	0%
Cc1ccc(C)c(NC(=O)COC(=O)CNC(=O)c2ccccc2Cl)c1	11%	5%	2%	0%
CC(=O)c1ccc(NC(=O)CCCSc2nc(-c3ccco3)cc(C(F)(F)F)n2)cc1	/	-17%	-3%	-1%
SMILES	ELG1 DNA repair	Nrf2 block	A549 viability	Nrf2 ARE act
COCC(C)n1c(C)cc(C(=O)CSc2nc3ccccc3c(=O)[nH]2)c1C (stereo not drawn)	16µM*	?	-13%	0%
CCNc1nc(NC(C)C)nc(OCCNS(=O)(=O)c2cc(C)ccc2C)n1	21µM*	-6%	-9%	0%
COCCCNC(=O)/C(C#N)=C/c1c(N2CCN(c3cccc(Cl)c3)CC2)nc2c(C)cccn2c1=O	23µM*	3%	?	4%
O=c1c2c(-c3ccccc3)csc2ncn1/N=C/c1c2ccccc2cc2ccccc12	?	/	-4%	-1%
COc1ccc(CN2CC[C@@H](N3CCOCC3)[C@H](O)C2)cc1F	0%	3%	-1%	-1%
CCCS(=O)(=O)c1c(S(=O)(=O)CCC)c2cc(C(C)(C)C)ccn2c1C(=O)c1ccc(C)cc1	/	-12%	8%	0%
CCN1/C(=C2/SC(=S)N(C)C2=O)C=Cc2cc(C)ccc21	/	7%	5%	0%
CCOc1ccccc1NC(=O)C1(S(=O)(=O)c2ccc(Cl)cc2)CC1	1%	12%	-10%	0%
CCCS(=O)(=O)N1CC(=O)N(c2cccc(Cl)c2C)C(C)(C(=O)NC2CCCC2)C1 (stereo not drawn)	/	-26%	7%	-1%
CC(=O)c1cccc(NC(=O)N2CCCCCC2)c1	15%	9%	-3%	0%
Fc1cccc(Cc2noc(CN3CCCCC3c3ccccn3)n2)c1 (stereo not drawn)	?	-2%	-12%	-1%
O=C(OCc1cc(Cl)ccc1OC(F)F)c1ccc([N+](=O)[O-])o1	-6%	/	/	/
COc1ccc(CC(=O)Nc2cccc(-c3ccc4nncn4n3)c2)cc1OC	7.3µM*	21µM*	?	4%
COc1ccc(C(=O)N/N=C/C(Br)=C/c2ccccc2)cc1	3%	-13%	-4%	16µM*
COc1ccccc1C(CNC(=O)c1oc2ccccc2c1C)N1CCCC1 (stereo not drawn)	-21%	2%	-6%	2%
CCn1nc(C(=O)NNC(=O)c2ccccc2)c2ccccc2c1=O	?	?	1%	16µM*
COc1ccc2cc3cc(C(=O)N4CCN(c5ccccn5)CC4)oc3nc2c1	-4%	3%	0%	0%
Cc1ccc(C(=O)OC/C(O)=C(\C#N)c2nc3ccccc3[nH]2)cc1S(=O)(=O)N1CCOCC1	?	-27%	-1%	4%
Cc1cccc(/C=N/Nc2cc(N3CCOCC3)nc(N3CCOCC3)n2)c1	7.3µM*	-15%	?	10%
CC(=O)c1c(C)oc2ccc(NS(=O)(=O)c3ccc(C(C)C)cc3)cc12	/	13µM*	-4%	4%
CCN(CC(=O)Nc1cc(Cl)ccc1C)C(=O)CCS(=O)(=O)c1ccc(Cl)cc1	-15%	-9%	-5%	0%
CC(C)C[C@H]1CNC(=S)N1C[C@H]1CCCN1C[C@H](Cc1ccc(O)cc1)N1C[C@H](Cc2ccccc2)N(CCc2ccccc2)C1=S	/	/	/	2%
CCCCCCN1C=C/C(=C\C=C(C#N)C#N)c2ccccc21	?	18µM*	6.5µM*	-1%
